From PubChem BioAssay
Beta cell apopt: beta cell apoptosis inhibition; protection from apoptosis, % (no concentration beside the values); INS-1E cytokine-induced death, ATP luminescence, 48 h; percent of positive-control rescue, neutral wells zero; actives 0.8% (n = 300,000);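 active means Every replicate reaches about 75%, or at least half do and their mean reaches it too, limit read from the data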;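 further: 0% = cytokine-treated negative control wells and 100% = positive control rescue; higher means more ATP so stronger rescue from cytokine killing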
SKKanGAS inh: blocks kanamycin growth of S. pyogenes SKKanGAS strain; BacTiter-Glo, 6 h; inhibition, % at 7.5 µM; actives 1.3% (n = 300,000); AID 1662;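 active means mean replicate score, as percent of positive control median, at least 50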;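 further: strain carries kanamycin resistance gene driven by streptokinase promoter and grows in 40 µg/ml kanamycin; loss of luminescence reflects streptokinase promoter inhibition or plain growth inhibition; 0% = median of DMSO wells and 100% = positive control at its reference dose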
MPTP inh: permeability transition pore inhibition; actives 1.4% (n = 360,000); isolated mouse mitochondria, Ca2+ swelling absorbance, 30 min; inhibition, % at 10 µM;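 active means inhibition of 50% or more, scaled per plate between neutral and stimulator controls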;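 further: 0% = DMSO wells given calcium and 100% = 1 mM EGTA wells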
Calb FLC: C. albicans growth modulation with fluconazole | C. albicans CaCi-2 (fluconazole-resistant clinical isolate) + fluconazole, Alamar Blue growth, 48 h | growth inhibition, % (concentration not given with the values) | actives 0.57% (n = 300,000) | AID 1979;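 active means growth inhibition above about 58% in most replicates, limit read from the data, passing the limit was not always enough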;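 further: all wells also contain fluconazole at 8 µg/ml as a sub-toxic cotreatment; 0% = median of DMSO wells and 100% = median of geldanamycin control wells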
Mdm2-MdmX inh: inhibitors of human Mdm2/MdmX interaction. O15151+Q00987. SaOS-2 split-luciferase Mdm2/MdmX complementation, luminescence. inhibition, % at 8 µM. actives 3% (n = 330,000). AID 485346;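 active means inhibition of at least 50% at 8 µM in the primary screen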
Target sequence (O15151 whole entry, looked up): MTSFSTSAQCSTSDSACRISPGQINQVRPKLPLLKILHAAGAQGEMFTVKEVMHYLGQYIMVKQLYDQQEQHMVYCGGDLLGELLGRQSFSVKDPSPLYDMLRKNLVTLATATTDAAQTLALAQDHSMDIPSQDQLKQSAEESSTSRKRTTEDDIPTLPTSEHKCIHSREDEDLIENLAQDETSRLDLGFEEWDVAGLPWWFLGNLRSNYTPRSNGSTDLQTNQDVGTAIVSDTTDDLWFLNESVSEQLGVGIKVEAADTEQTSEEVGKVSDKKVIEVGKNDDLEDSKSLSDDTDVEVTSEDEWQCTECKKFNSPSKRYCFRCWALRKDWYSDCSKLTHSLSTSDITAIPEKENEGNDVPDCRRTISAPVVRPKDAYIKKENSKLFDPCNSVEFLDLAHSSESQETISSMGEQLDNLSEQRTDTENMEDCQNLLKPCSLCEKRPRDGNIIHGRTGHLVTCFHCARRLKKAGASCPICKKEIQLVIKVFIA
Target sequence (Q00987 whole entry, looked up): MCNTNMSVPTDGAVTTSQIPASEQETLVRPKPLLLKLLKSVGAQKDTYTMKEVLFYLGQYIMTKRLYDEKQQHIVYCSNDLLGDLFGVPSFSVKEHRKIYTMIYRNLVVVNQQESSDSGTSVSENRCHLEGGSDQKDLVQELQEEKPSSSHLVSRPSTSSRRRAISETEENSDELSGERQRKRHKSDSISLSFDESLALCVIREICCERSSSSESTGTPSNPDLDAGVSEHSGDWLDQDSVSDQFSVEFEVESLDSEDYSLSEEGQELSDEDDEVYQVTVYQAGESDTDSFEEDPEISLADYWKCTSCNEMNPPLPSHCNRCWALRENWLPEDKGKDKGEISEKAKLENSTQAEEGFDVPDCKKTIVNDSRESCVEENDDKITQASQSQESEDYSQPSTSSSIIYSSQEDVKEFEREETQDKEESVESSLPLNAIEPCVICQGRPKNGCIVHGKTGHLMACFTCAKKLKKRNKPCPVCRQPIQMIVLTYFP
CSC inhib: cancer stem cell inhibition; cancer stem cell-like cells viability, luminescence; inhibition, % at 7.5 µM; actives 1.1% (n = 300,000); AID 2717; in the data active means inhibition above about 75%; tested in HMLE shEcad cells
Rh123 counter: mitochondrial membrane potential, counter-screen; inhibition, % at 10 µM; shares compounds with MPTP inh; actives 78% (n = 5,000); isolated mitochondria, Rhodamine 123 fluorescence; in the data active means inhibition above about 22%;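 further: 0% = DMSO vehicle and 100% = positive control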
MPTP swell DR: MPTP inhibition, dose response swelling confirmation; actives 58% (n = 780); isolated mitochondria swelling, absorbance; AID 651561; IC50, µM; shares compounds with MPTP inh; in the data active means IC50 below about 20 µM
MPTP counter DR: MPTP inhibitor counter-screen activity, dose response; actives 49% (n = 780); isolated mitochondria counterscreen, fluorescence read-out; IC50, µM; shares compounds with MPTP inh; in the data active means IC50 below about 80 µM
Active calls of the source: *; i = inactive; u = inconclusive; x = not tested or not shown; ! = not active in a repeat. A selection: hits, their analogues and other compounds. The true share with any hit is near 5.4%.

SMILES	Beta cell apopt	SKKanGAS inh	MPTP inh	Calb FLC	Mdm2-MdmX inh	CSC inhib	Rh123 counter	others
C(=C\c1ccccc1)/CN1CCN(c2ncnc3c2oc2ccccc23)CC1	50	18	95*	92*	-1	-12	94*
CCc1ccccc1N(C)S(=O)(=O)c1ccc2[nH]cc(C(=O)N3CCc4ccccc43)c(=O)c2c1	-1	10	64*	6	3	-1	63*
COc1ccccc1N1CCN(Cc2ccc(OC)c(OC)c2OC)CC1	-2	0	2	-26	5	-7	x
COC(=O)c1sc2nc(-c3ccccc3)nc(N3CCN(C)CC3)c2c1C	x	4	76*	1	x	x	-10	MPTP swell DR=9.8*;MPTP counter DR=>80
Cc1noc(C)c1CSCC(=O)Nc1nnc(CC(C)C)s1	4	19	0	0	14	9	x
CC1=NN(c2ccc([N+](=O)[O-])cc2)C(=O)/C1=C\N(C)C	42	56*	99*	1	17	42	13
CN(C)C(=O)CSc1nnc2sc3ccccc3n12	-1	-3	-4	-1	0	-1	x
Cc1nc(CN(C)C(=O)c2cc(COc3ccc4ncccc4c3)on2)cs1	42	-2	99*	-2	1	7	69*
COc1ccc(NC(=O)c2cccc(S(=O)(=O)Nc3ccc(Br)cc3)c2)cn1	-4	14	97*	3	6	20	80*
CCOc1cc(CNCc2ccncc2)cc(Br)c1OCc1ccccc1F	28	-11	61*	-1	-20	-26	76*
O=C(O)c1cccc(NC(=S)NC(NC(=O)c2ccco2)C(Cl)(Cl)Cl)c1 (configuration not stated)	-5	-6	0	-2	20	-10	x
O=C(CN1CCCCCC1)NC(c1ccccc1)c1ccccc1	0	-1	0	-6	-12	-8	x
O=C(Nc1nnc(-c2ccc(Cl)cc2)o1)c1nc2ccccc2s1	2	94*	97*	4	26	99*	5	MPTP swell DR=2.6*;MPTP counter DR=13*
O=C(Nc1cccc(C(F)(F)F)c1)C12CC3CC(CC(C3)C1)C2	1	18	64*	-4	-18	28	43*
CN(C)c1ccc(NC(=O)Nc2csc3ccccc23)cc1	11	-7	52*	-8	-20	4	54*
COc1ccc(-n2c(Cc3cccn3C)nnc2SCC(=O)Nc2ccc(C)c(Cl)c2)cc1	-2	13	0	-9	18	4	x
Cc1n[nH]c(=O)c2c(NC(=O)CSc3nn(-c4ccc(F)cc4)c(=S)s3)oc(C)c12	-7	38	87*	-2	-12	-6	84*
Cc1nnc(NC(=O)CSc2n[nH]c(-c3ccccc3C)n2)s1	0	-2	96*	3	-15	-12	-8	MPTP swell DR=>100;MPTP counter DR=>80
COc1ccc(-c2cc(C(=O)Nc3cc(OC)cc(C(=O)Nc4cccc(C(F)(F)F)c4)c3)[nH]n2)cc1	18	23	55*!	-1	33	14	56*
S=C(Nc1cccnc1)NC1CCCCCCC1	0	1	1	-14	-31	-4	x
Cc1nn(C)c(Nc2ccc(Br)cc2)c1Br	58	7	89*	-27	27	-12	76*
COc1ccc(C2/C=C\CN(C(=O)Nc3ccc(C(F)(F)F)cc3)CC(=O)N2Cc2ccc(F)cc2)cc1 (configuration not stated)	81*	44	103*	-7	27	-5	100*
COC(=O)c1cccc(NC(=S)NCc2ccc(Cl)cc2)c1	0	62*	94*	-46	30	-8	107*
CC(C(=O)NC1C=CS(=O)(=O)C1)N1C(=O)/C(=C/c2ccc(Cl)cc2)SC1=S (configuration not stated)	-2	-7	0	-18	8	23	x
COc1cc(OC)cc(C(=O)N2CCN(C(=O)c3ccc(OC)c(OC)c3)CC2)c1	-1	0	-2	0	1	1	x
SMILES	Beta cell apopt	SKKanGAS inh	MPTP inh	Calb FLC	Mdm2-MdmX inh	CSC inhib	Rh123 counter	others
O=C(Nc1ccc(Cl)cc1)N1CCC(c2nc(-c3ccc(F)cc3)no2)CC1	12	12	90*	-8	0	-1	76*
COc1ccccc1CNc1ncnc2sccc12	97*	-5	52*	1	9	10	76*
O=C(NC(Cc1ccccc1)c1nc2ccccc2[nH]1)c1ccc(Cl)c([N+](=O)[O-])c1 (configuration not stated)	-2	7	93*	-18	15	3	91*
O=C1CCCN2N=C(SCC(=O)Nc3cccc(C(F)(F)F)c3)SC2=N1	-1	2	74*	-8	15	x	74*
COc1cccc2sc3ccc(C#CC4(O)CCCCC4)cc3c(=O)c12	-2	36	-2	-20	-107	-25	x
Cc1ccc(CNCC(O)(c2ccccc2)c2ccc(Cl)cc2)cc1 (configuration not stated)	x	9	6	4	x	x	x
CCOC(=O)C1=C(C)NC(=S)NC1c1ccc(OC(=O)c2ccco2)cc1 (configuration not stated)	7	13	-1	-2	-32	3	x
COc1ccc(Cl)cc1NC(=O)C(OC)c1ccccc1 (configuration not stated)	2	8	0	-6	16	8	x
O=C(Nc1cccnc1Cl)c1cc2c(s1)-c1ccccc1OC2	4	-10	-2	6	-3	7	x
COc1ccc(N2C(=O)C(C)(C)C2c2c(O)ccc3ccccc23)cc1 (configuration not stated)	2	16	0	52	3	17	x
COc1ccccc1CNS(=O)(=O)c1ccc(S(=O)(=O)NC2CC2)cc1	-3	2	0	3	-14	x	x
COc1ccc(C(=O)N/C(=C/c2cccnc2)C(=O)N2CCCCCC2)cc1OC	-1	-1	0	9	22	13	x
Nc1ccc(C(=O)NNC(=O)C2COc3ccccc3O2)cc1[N+](=O)[O-] (configuration not stated)	-4	0	-1	-5	3	-9	x
Cc1cc(C)nc(SCC(=O)Nc2ccnc3ccccc23)n1	102*	4	97*	10	38	11	98*
CCC(C(=O)OCC(=O)Nc1cc(Cl)cc(Cl)c1)c1ccccc1 (configuration not stated)	8	53*	82*	0	-22	9	90*
CCn1c(-c2ccc(C(C)(C)C)cc2)n[nH]c1=S	-2	9	69*	-5	3	0	16	MPTP swell DR=18*;MPTP counter DR=26*
Cn1cnnc1Sc1nc2c(c(=O)n(C)c(=O)n2C)n1Cc1ccccc1Cl	5	4	-1	-1	-16	5	x
Cc1ccc(NC(=O)C(C)N=C2NS(=O)(=O)c3ccccc32)cc1F (configuration not stated)	-1	5	87*	15	-15	-9	88*
Cc1ccc(-c2nc3ccc([N+](=O)[O-])cc3[nH]2)cc1	17	-2	76*	-40	-151	-6	82*
CCCCc1ccc(NC(=S)NCc2cccc(OC)c2)cc1	0	8	70*	-8	26	13	91*
O=C1CCN(S(=O)(=O)c2ccc(Cl)cc2)CCN1	1	-7	-1	-9	-26	3	x
Cc1nn(-c2ccccc2)c2nc(C(Cl)(Cl)Cl)[nH]c(=O)c12	3	u	68*	-8	27	45	57*
